tim10-1 inh: tim10-1 yeast growth inhibition | S. cerevisiae tim10-1 ts strain growth, BacTiter-Glo, 24 h | inhibition, % at 20 µM | hit rate 2.2% among 330,000;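 active = inhibition of at least 40%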;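 also: mutant grown at 25 °C; 0% = DMSO wells with yeast and 100% = wells holding no yeast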
EBI2 antag: antagonists of human EBI2 receptor; EBI2 beta-arrestin recruitment, luminescence, 7a,25-OHC stimulated; inhibition, % at 5 µM; hit rate 0.81% among 360,000; AID 651636; in the data active = inhibition above about 38%;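 also: enzyme fragment complementation signal reports receptor beta-arrestin coupling in cells; 0% = agonist plus DMSO wells and 100% = wells without agonist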
Target sequence (P32249 whole entry, looked up, the tested form may be a part): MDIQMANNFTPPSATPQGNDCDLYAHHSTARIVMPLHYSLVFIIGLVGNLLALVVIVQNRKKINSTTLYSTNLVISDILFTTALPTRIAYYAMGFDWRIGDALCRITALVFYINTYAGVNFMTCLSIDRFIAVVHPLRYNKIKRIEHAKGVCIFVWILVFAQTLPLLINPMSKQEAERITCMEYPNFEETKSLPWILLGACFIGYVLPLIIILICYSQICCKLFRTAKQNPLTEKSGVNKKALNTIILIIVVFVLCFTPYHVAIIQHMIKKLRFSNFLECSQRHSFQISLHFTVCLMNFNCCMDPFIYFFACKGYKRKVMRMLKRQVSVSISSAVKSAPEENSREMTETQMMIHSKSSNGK
PfHsp90 yeast 2: inhibits growth of yeast expressing Plasmodium falciparum Hsp90 | S. cerevisiae expressing PfHsp90, BacTiter-Glo ATP, 48 h; yeast lacking PDR1 and PDR3 efflux regulators | inhibition, % at 9.4 µM | hit rate 0.32% among 310,000;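 active = every replicate shows inhibition above about 80%, whatever the replicate mean, limit read from the data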;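 also: 0% = DMSO neutral controls and 100% = 20 µM radicicol positive controls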
tim23-1 inh: inhibits growth of tim23-1 mutant yeast; S. cerevisiae tim23-1 growth, BacTiter-Glo luminescence, 24 h; inhibition, % at 20 µM; hit rate 1.3% among 330,000;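 active = growth inhibition of the mutant yeast at or above 50%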;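 also: temperature-sensitive mutant grown at 25 °C; plate controls were DMSO-treated mutant yeast for no effect and medium wells lacking yeast for full effect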
SKKanGAS inh: SKKanGAS growth inhibition; S. pyogenes SKKanGAS, kanamycin growth, BacTiter-Glo, 6 h; hit rate 1.3% among 300,000; AID 1662; inhibition, % at 7.5 µM;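 active = mean replicate score, as percent of positive control median, at least 50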;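 also: strain carries kanamycin resistance gene driven by streptokinase promoter and grows in 40 µg/ml kanamycin; loss of luminescence reflects streptokinase promoter inhibition or plain growth inhibition; 0% = median of DMSO wells and 100% = positive control at its reference dose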
TIM10 inh: TIM10 yeast growth inhibition | hit rate 1.4% among 330,000 | inhibition, % at 10 µM | S. cerevisiae TIM10 strain growth, BacTiter-Glo luminescence, 24 h;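 active = inhibition of 40% or more at the single tested concentration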;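 also: wild-type TIM10 isogenic control strain grown at permissive 25 °C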
An asterisk follows results filed as active; ? = inconclusive; . = no result given; + = active, no number. Most compounds without a hit are left out; they make up all but 4.7% or so of the library.

SMILES	tim10-1 inh	EBI2 antag	PfHsp90 yeast 2	tim23-1 inh	SKKanGAS inh	TIM10 inh
COc1ccc(-n2nnc3c(=O)n(CC(=O)N4CCCc5ccccc54)cnc32)cc1	8	0	4	9	-6	0
O=C(O)c1ccc2c(c1)C1C=CCC1C(c1cc3c(cc1Br)OCO3)N2 (stereo not drawn)	-17	0	-98	29	16	-4
CCOc1ccc2c(c1)C(c1ccc(C)cc1)=NNC(c1ccc(OC)cc1)=N2	-4	8	-14	28	-4	0
O=C(NC(=S)N1CCN(C(c2ccccc2)c2ccccc2)CC1)c1ccc(S(=O)(=O)N2CCOCC2)cc1	17	-1	-17	-10	66*	24
CC(C)c1ccc(C2NC(=S)NC3=C2C(=O)CC(C)(C)C3)cc1 (stereo not drawn)	6	2	15	9	-10	-12
CSc1n[nH]c2nc3c(c(=O)n12)C1(CCCCC1)Cc1ccccc1-3	30	-11	-6	35	60*	29
O=C(NC(NNc1ccc([N+](=O)[O-])cc1)(C(F)(F)F)C(F)(F)F)c1ccc(F)cc1	39	14	44	32	8	31
Cc1ccc(S(=O)(=O)CCc2nc3ccccc3s2)cc1C	34	3	3	28	-12	18
COc1cc(C(=O)NCC(=O)N/N=C/c2ccc(-c3cccc([N+](=O)[O-])c3)o2)cc(OC)c1OC	13	11	-14	10	4	2
CS(=O)(=O)N1CCN(c2ccccc2NC(=O)c2ccco2)CC1	2	-2	5	-11	0	-1
C=CCn1c(NS(=O)(=O)c2ccccc2)c(S(=O)(=O)c2ccc(C)cc2)c2nc3ccccc3nc21	.	-16	17	.	27	.
COc1cc(/C=C2/SC(=NCc3ccccc3)N(Cc3ccccc3)C2=O)ccc1O	5	15	-24	-3	85*	4
O=C(CCn1cnc(-c2ccccc2)c1-c1ccccc1)N/N=C/c1ccc(O)cc1	10	-2	5	13	13	11
Cc1ccc(S(=O)(=O)NCC23C=CC(O2)C2C(=O)N(c4ccccc4)C(=O)C23)cc1 (stereo not drawn)	-1	-1	106*	-8	-7	7
COc1cc(C#Cc2c(-c3cncn3C)n(C)c3ccc(-c4ccc(OC)nc4)cc23)cc(OC)c1	24	-1	+	25	.	5
COc1ccc(CN2CCN(Cc3ccc(Br)cc3)CC2)c(OC)c1OC	4	-1	1	8	-10	10
O=C(O)CN1C(=O)/C(=C\c2cc(Br)ccc2OCc2ccc(Cl)cc2)SC1=S	.	3	25	.	94*	.
CCCCCCCC(=O)NNC(=O)c1c(O)c2ccccc2n(CCC)c1=O	-9	-12	25	17	111*	-4
O=C(c1cnn2c(C(F)(F)F)cc(-c3ccc(F)cc3)nc12)N1CCc2ccccc2C1	18	22	4	33	62*	13
CCc1ccc(-c2ccc3nnc(SCC(N)=O)n3n2)cc1	23	-5	-15	15	?	15
COc1ccc(OC)c(S(=O)(=O)NCCCN2CCCC2=O)c1	-27	-1	4	0	-8	-8
COc1ccc(S(=O)(=O)N(C(=O)c2ccncc2)c2ccc(OC(=O)c3ccncc3)cc2)cc1	-8	1	91*	-2	-17	-56
Cc1ccc(C(=O)C2=C(O)C(=O)N(Cc3ccco3)C2c2cccc(Br)c2)o1 (stereo not drawn)	-3	-2	1	4	52*	-3
O=C(COc1ccc(F)cc1Cl)Nc1nc(-c2ccccn2)cs1	28	-4	-94	33	110*	0
CC(C)c1ccc(/C=N/Nc2ccc(C(=O)O)cc2)cc1	11	-4	-29	30	-11	19
SMILES	tim10-1 inh	EBI2 antag	PfHsp90 yeast 2	tim23-1 inh	SKKanGAS inh	TIM10 inh
Cc1[nH]c2ccccc2c1/C=N/NC(=O)C1CC1(c1ccccc1)c1ccccc1 (stereo not drawn)	5	10	9	13	55*	16
Cc1ccsc1C1Nc2ccc3ncccc3c2C2=C1C(=O)CCC2 (stereo not drawn)	5	70*	.	7	1	6
CO[C@H]1C=CO[C@@]2(C)Oc3c(C)c(O)c4c(O)c(c(C=NN5CCN(C6CCCC6)CC5)c(O)c4c3C2=O)NC(=O)C(C)=CC=C[C@H](C)[C@H](O)[C@@H](C)[C@@H](O)[C@@H](C)[C@H](OC(C)=O)[C@@H]1C	15	.	.	18	105*	12
CC(C)(C)c1cc(NCc2ccccn2)n2ncc(-c3ccc(Cl)cc3)c2n1	-5	16	-20	4	85*	3
Cc1cccc(NC(=O)C2SC(=Nc3c(C)cccc3C)C(C(=O)N3CCOCC3)=C2N)c1 (stereo not drawn)	14	3	26	1	94*	9
O=C(/C=C/c1ccccc1)NC(=S)NNC(=O)Cc1cccs1	23	1	3	-4	79*	5
Brc1ccc(Nc2ncnc3[nH]ncc23)cc1	29	-2	.	38	52*	30
O=C(COc1ccc(Cl)cc1Cl)Nc1ccc(CN2CCOCC2)cc1	6	4	15	10	103*	-8
CN(Cc1ccccc1)S(=O)(=O)c1ccc(C(=O)Nc2nnc(C3CC3)o2)cc1	24	-3	12	14	79*	10
CN(c1ccccc1)S(=O)(=O)c1cccc(C(=O)NCCc2c[nH]c3ccccc23)c1	12	48*	4	5	2	21
CC1CCN(c2nc(-c3cccnc3)nc3scc(-c4ccccc4)c23)CC1	27	-1	-14	20	75*	8
O=C(O)c1ccc(N/N=C/c2ccc(-c3ccccc3)cc2)cc1	.	14	98*	.	28	.
COc1ccc2c(c1)/C(=C\c1cccc(/C=C3/C(=O)Nc4ccc(OC)cc43)n1)C(=O)N2	.	50*	-4	.	.	.
NC(=O)CC(NC(=O)Cc1ccc(Br)cc1)c1ccc(N2CCC(N3CCCC3)CC2)c([N+](=O)[O-])c1 (stereo not drawn)	-8	-6	8	7	-2	-3
CC1C/C(=N/Nc2nc3ccccc3[nH]2)CC(C)(C)C1 (stereo not drawn)	38	-3	-9	6	60*	27
Cc1nc(N2CCC(C)CC2)c2c(C)c(C(=O)Nc3ccc(C(F)(F)F)cc3)sc2n1	30	-10	3	27	75*	-3
Cc1cc(C)cc(NC(=O)Cc2ccc(S(=O)(=O)N3CCCC3)s2)c1	10	7	6	7	.	-2
Cc1occc1C(=O)N1CCCC(N2CCN(c3ccccc3F)CC2)C1 (stereo not drawn)	-11	1	-7	-14	6	1
NC(=O)c1ccsc1NC(=O)COC(=O)[C@@H]1CCCN1C(=O)c1cccs1	.	-2	-1	.	.	.
C=CCn1cc(C(=O)OCC)c(=O)c2cc(F)c(F)cc21	5	5	.	-13	0	-2
CC(c1nnc(SCC(=O)Nc2cccnc2Cl)n1Cc1ccccc1)N(C)C (stereo not drawn)	21	-8	-7	5	0	-5
Brc1cc2c(cc1C1Nc3ccccc3C3C=CCC31)OCO2 (stereo not drawn)	34	17	17	20	64*	1
O=C(NC(Cc1ccc(O)cc1)C(=O)N=Nc1c(O)[nH]c2ccccc12)c1ccccc1 (stereo not drawn)	.	1	13	.	.	.
